ELG1 repair inh: blocks ELG1-dependent DNA repair in HEK293T cells; Potency, µM (highest dose often 46.1 µM), actives largely listed as inhibitors; hit rate 2.3% among 330,000; HEK293T ELG1-luciferase reporter, luminescence, 16 h; DNA damage induced by 5-fluorouridine; AID 504467; also: nearly all actives have a fitted effect of over 55% in size
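DMSO vehicle served as the neutral condition. Each well held 2,000 cells given 5-fluorouridine plus compound; after 16 hr at 37 °C/5% CO2, ONE-Glo was added and luciferase measured 30 min later.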
ELG1 genotoxic: inducers of genotoxicity in HEK293T ELG1-luciferase cells. HEK293T ELG1-luciferase reporter, luminescence, 16 h. Potency, µM (highest dose often 46 µM), most hits filed as activators. hit rate 1.3% among 330,000. AID 504466; also: nearly all actives have a fitted effect of over 60% in size
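Step 1: seed 2,000 HEK293T ELG1-luciferase cells per well. Step 2: add compound or DMSO, incubate 16 hr at 37 °C. Step 3: ONE-Glo, 30 min at room temperature, read luminescence.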
MCF10A rereplic: induces DNA re-replication in MCF 10a normal breast cells; MCF 10A DNA re-replication, Hoechst nuclear intensity, 48 h; Potency, µM (highest dose often 46.1 µM), actives largely listed as activators; hit rate 2.9% among 350,000; AID 624296; also: nearly all actives have a fitted effect of over 50% in size
p53 reactivation: re-activators of mutant p53 | hit rate 0.063% among 320,000 | H1299 p53-A138V BP100-luciferase reporter, luminescence, 24 h | Potency, µM (doses to about 92.2 µM), usual class: activators | AID 504706; also: nearly all actives have a fitted effect of over 45% in size
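H1299 (p53-null), stable ts p53-A138V + BP100-Luc; 1000 cells/well, Opti-MEM/10% FBS; cpd 4 pt, 1:5; 24 h, 37 deg C, 5% CO2; detection reagent 10 min RT; luminescence.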
SW480 rereplic: DNA re-replication induction in SW480 cells | SW480 DNA re-replication, Hoechst DNA content imaging, 48 h | Potency, µM (highest dose often 46.1 µM), most hits filed as activators | hit rate 1.8% among 340,000 | AID 624297; also: nearly all actives have a fitted effect of over 55% in size
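Per well, 250 cells were exposed to pinned compound for 48 hr. Nuclear DNA was visualised with Hoechst (40 min, 37 C) and total object intensity recorded by fluorescence scanning.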
A-T KAP1 phos: potential ataxia-telangiectasia treatment; F2112 A-T fibroblasts, KAP-1 phosphorylation AlphaLISA; neocarzinostatin DNA damage 30 min before lysis; Potency, µM (doses to about 57.5 µM), actives largely listed as activators; hit rate 0.19% among 320,000; also: nearly all actives have a fitted effect of over 45% in size
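hTERT-immortalized A-T patient fibroblasts (F2112), 500 cells/well in OPTI-MEM, 1% FBS, got compounds for 60 min, then NCS for 30 min at 37C. Lysates were then assayed for phospho-KAP-1 by AlphaLISA (anti-pKAP1 donor, anti-KAP1 acceptor beads), 6 hr at 25C.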
Numbers stand for hits; n = inactive; u = inconclusive; x = no result shown; [ ] = dose if it differs, or a comment. Hits are enriched below; roughly 7.1% of the tested compounds scored in any of these assays. Calls follow the shape of the dose curve; as a rule, active = well fitted curve in the direction sought with a large enough effect; inconclusive = small, poorly fitted or top-dose-only effect, or another doubt; inactive = no such curve, though single readings can be large; an effect the other way counts as inactive or inconclusive.

SMILES	ELG1 repair inh	ELG1 genotoxic	MCF10A rereplic	p53 reactivation	SW480 rereplic	A-T KAP1 phos
COc1ccc(CNc2nc(NCc3ccc(OC)cc3)c3[nH]cnc3n2)cc1	n	n	12µM	n	n	n
S=C1NC[C@H](c2ccccc2)N1CCCCC1CCCCC1	n	n	u	n	n	35.5µM
O=C(NC1CCCC1)C(c1ccccc1F)N(C(=O)c1csnn1)c1ccccc1 (configuration not stated)	n	n	n	n	n	n
COc1ccccc1C1N=C(c2ccccc2C)NO1 (configuration not stated)	u	10µM	n	u	n	n
CC(C)CCC[C@@H](C)[C@H]1CC[C@H]2[C@@H]3CC[C@@H]4C[C@H](O)CC[C@]4(C)[C@H]3CC[C@]12C	x	x	n	x	n	x
N#Cc1ccc(/C=C/C(=O)c2ccccc2)cc1	u	u	21µM	n	n	n
COc1ccc(Cc2nnc(NC(=O)c3ccccc3F)s2)cc1	n	n	u	x	n	n
O=C(C[C@@H]1C/C=C\C[C@H](Cc2ccc(F)cc2)C(=O)OC[C@@H]2CCCN2C1=O)N[C@H](CO)Cc1ccccc1	u	n	u	n	n	n
Cc1ccc(/C=[N+](\[O-])c2ccc(N(C)C)cc2)c2nsnc12	u	n	11µM	u	u	n
CCCCn1c(N)c(N(CCOC)C(=O)COC(=O)COc2ccc(CC)cc2)c(=O)[nH]c1=O	n	n	n	n	n	n
Cc1ccnc(NC(=S)NC(=O)c2cccs2)c1	u	2.1µM	n	x	n	n
O=C(Nc1ccc(N2CCN(C(=O)c3ccccc3F)CC2)cc1)c1cncc(Br)c1	3.66µM	n	u	n	n	n
c1cn2cc(CSC3CCCCC3)nc2s1	u	2.3µM	n	u	n[9.22 µM]	n
COc1cccc(F)c1C(C[N+](=O)[O-])c1c(N)n(C)c(=O)n(C)c1=O (configuration not stated)	18µM	n	7.3µM	n	4.1µM	n
CC(C)CC(=O)N1CCN(S(=O)(=O)c2ccc(Cl)cc2)CC1	n	n	n	n	n	n
CCn1cc(CN2CCCC(C(=O)Nc3cccc(-n4cccn4)c3)C2)c(C)n1 (configuration not stated)	n	n	n	n	n	n
O=C(CSc1ccc(F)cc1)NC12CC3CC(CC(C3)C1)C2	u	n	n	n	n	n
CN(C)c1ccc(CNc2nc3ccccc3s2)cc1	u	0.461µM	x	u	x	n
COc1ccc([C@H]2CC(=O)C=C(c3ccc(NC(C)=O)cc3)C2)cc1OC	u	n	n	n	n	n
O=C(CC1SC(N2CCCC2)=NC1=O)Nc1ccc(C(=O)N2CCN(c3cccc(Cl)c3)CC2)cc1 (configuration not stated)	u	n	n	n	n	n
CCc1c(C)nc2cc(-c3ccccc3)[nH]n2c1=O	u	u	n	x	n	n
COC(=O)c1cnc(Oc2ccc(NC(=O)NC(=O)c3c(OC)cccc3OC)cc2)cc1C(F)(F)F	u	n	0.82µM	u	2.6µM	n
COCCN1C(=O)N(c2cccc(OC)c2)C(=O)C1CC(=O)Nc1ccc(OC)cc1 (configuration not stated)	n	n	n	x	n	n
COc1cc(C(C[N+](=O)[O-])c2c(N)n(C)c(=O)n(C)c2=O)ccc1O (configuration not stated)	n	u	18µM	n	u	n
CCN(C(=O)COC(=O)CNC(=O)C1CCCCC1)c1ccccc1	n	n	n	n	u	n
SMILES	ELG1 repair inh	ELG1 genotoxic	MCF10A rereplic	p53 reactivation	SW480 rereplic	A-T KAP1 phos
Cc1ccc(N(C(C)C(=O)N2CCOCC2)S(C)(=O)=O)cc1C (configuration not stated)	n	n	n	n	23µM	n
Cc1ccc2nc(SCC(=O)NCc3ccc4c(c3)OCO4)nc(=O)n2c1	n	n	n	n	n	n
CC(=O)c1ccc(CCCCc2ccc(C(C)=O)cc2)cc1	x	x	u	x	n	x
Cc1ccc(-c2nnc(SCC(=O)Nc3ccc4c(c3)oc3ccccc34)n2C)c(Cl)c1	18.4µM	n	n	n	n	x
Cn1c(=O)[nH]c(=O)c2c1nc(N1CCCCC1)n2CCCSc1nc2ccccc2s1	21µM	n	u	n	n	n
CSCCC(NC(=O)c1ccccc1Cl)C(=O)N1CCN(C(c2ccccc2)c2ccccc2)CC1 (configuration not stated)	u	n	n	n	n	n
CCN(CC)CCNC(=O)c1ccc2c(c1NCCO)C(=O)c1ccccc1C2=O	13µM	n	n	n	u	n
O=C(NCc1nnnn1-c1ccc(F)c(F)c1)c1ccc2c(c1)OCO2	n	n	n	n	n	n
N#Cc1cc([N+](=O)[O-])ccc1NC(=O)COC(=O)CC1CCCC1	n	n	n	n	n	n
Cc1cc(C)c(CN2CCN(CCCn3cnc(C(=O)Nc4ccc(C)c(C)c4)n3)CC2)c(C)c1	x	x	u	x	7.3µM	x
Nc1c(N(CCC2=CCCCC2)C(=O)C2CC2)c(=O)[nH]c(=O)n1Cc1ccccc1	n	n	n	n	n	n
O=C(Nc1cccc(S(=O)(=O)NC2=NCCC2)c1)c1cc(=O)[nH]c2ccccc12	n	n	n	n	n	n
CCCN(C(=O)COC(=O)C12CCC(=O)N1c1ccccc1S2)c1c(N)n(Cc2ccccc2)c(=O)[nH]c1=O (configuration not stated)	n	n	n	n	n	n
O=C(/C=C/c1c[nH]c2ccccc12)c1ccccc1	u	16µM	u	u	18µM	n
COc1ccc(CCNC(=O)COC(=O)c2cncc(Br)c2)cc1OC	u	n	n	n	n	n
CN=C1S/C(=C\c2ccc(Cl)cc2)C(=O)N1C	n	n	u	n	23.1µM	n
O=C(Nc1ccc(F)c(Cl)c1)C1CCCC1	x	x	u	x	5.8µM	x
CC(C)c1ccc(NC(=O)NCc2cccnc2)cc1	u	n	n	u	n	n
c1cc(-c2nnc3sc(C4CCCCC4)nn23)ccn1	9.2µM	n	n	n	n	n
N#CCCn1nc2c(c1N)CCC2	x	x	n	x	n	x
CCOC(=O)c1csc(NC(=O)c2cc(OC)c(OC)c(OC)c2)n1	5.8µM	n	u	n	0.23µM	n
CCC12C(=Nc3c(Cl)cccc31)C[C@@H]1CCN3C(=O)CCC[C@H]2[C@H]13 (some centres not stated)	x	x	u	x	n	x
O=C1c2cccc3c(N4CCCCC4)ccc(c23)C(=O)N1c1ccccc1O	u	n	5.8µM	n	18.4µM	n
COc1cccc(-c2cc(C(=O)Nc3cc(OC)c(OC)c(OC)c3)no2)c1	23µM	n	3.7µM	n	u	n
CCN1/C(=C/c2ccc3cc(C)ccc3[n+]2CC)Sc2cc(C)ccc21	2.06µM	n	u	n	n	n
